Bioassay records deposited in PubChem BioAssay by Buhrlage Lab, Dana-Farber Cancer Institute and Novartis Institutes for BioMedical Research (Cambridge, Mass).
In the library only some 4.2% were active in any assay of this set; here they are far more common.
UCHL1 inh = inhibitors of human UCHL1 deubiquitinase | P09936 | purified UCHL1, Ub-rhodamine cleavage fluorescence | inhibition, % at 20 µM | actives 0.2% (n = 47,000) | AID 1645859
USP28 inh = human USP28 deubiquitinase inhibition; inhibition, % at 25 µM; actives 3% (n = 47,000); purified USP28, Ub-rhodamine cleavage fluorescence, 30 min
USP7 block = human USP7 deubiquitinase inhibition; Q93009; purified USP7, Ub-rhodamine cleavage fluorescence; inhibition, % at 20 µM; actives 0.3% (n = 47,000)
OTUD3 inh = blocks human OTUD3 ubiquitin-rhodamine cleavage. Q5T2D3. purified OTUD3, Ub-rhodamine fluorescence, 2 h. inhibition, % at 25 µM. actives 0.7% (n = 47,000). AID 1645858
USP10 block = blocks human USP10 ubiquitin-rhodamine cleavage; purified USP10, Ub-rhodamine fluorescence, 60 min; actives 1.1% (n = 47,000); inhibition, % at 20 µM
* = called active by the depositor; · = no result shown. No stated cut-off is given here; in the data, active means inhibition above about 30%; inactive means the rest.

SMILES | UCHL1 inh | USP28 inh | USP7 block | OTUD3 inh | USP10 block
O=C(CC1C(=O)Nc2nc3ccccc3n21)Nc1cccc2ccccc12 (stereo not given) | 3 | 20 | 14 | 26 | 54*
Fc1ccccc1Cc1nc(-c2ccc3nncn3c2)no1 | -1 | 53* | -5 | 0 | -3
O=C(COc1ccccc1F)N1CCSc2ccc(Cl)cc21 | 5 | 41* | -4 | 26 | 8
COc1ccc(-n2ccc(=O)c(-c3nc(-c4ccccc4F)no3)n2)cc1OC | 2 | 63* | 4 | 6 | -6
O=C(c1ccc2ccccc2n1)N1C[C@H]2CC[C@@H](Nc3cnccn3)[C@H]2C1 | -2 | -5 | -1 | -6 | -2
O=C(CSc1n[nH]c(-c2ccncc2)n1)Nc1ccc(F)cc1 | -1 | -6 | 2 | -9 | 1
CN=C(N)NCCC/C=C/CCCC(C)CC(C)C1OC(=O)/C=C/C(C)C(O)CC(O)C(C)C(O)CCC(C)C(O)CC2(O)OC(CC(OC(=O)CC(=O)O)CC(O)CC(O)C(C)C(O)/C=C/C1C)CC(O)C2O (stereo not given) | 9 | 53* | 9 | 6 | 3
CCN1CCN(c2ccc(C(=O)OC)cc2NC(=O)c2sc3cc(Cl)ccc3c2Cl)CC1 | 3 | 13 | 7 | 14 | 1
COc1ccc(-c2ocnc2C(=O)NCc2ccc(F)cc2)cc1 | 1 | 55* | -3 | 4 | 0
Cc1cc(C)c(NC(=O)CSC2=C(C#N)C(c3ccc(C)o3)C3=C(CCCC3=O)N2)c(C)c1 (stereo not given) | 7 | 31* | 4 | 11 | 19
COc1ccc(/C=C/C(=O)Nc2cc(C)ccn2)cc1 | 2 | 46* | 3 | 4 | -1
COc1ccc(OC)c(NC(=O)c2cc3c(OC)cccc3[nH]2)c1 | 4 | 0 | -10 | -3 | -7
CCC1OC(O)(C(C)C(O)C(C)C2OC(=O)/C(C)=C/C(C)=CC(C)C(O)C(C)C/C(C)=C/C=C/C2OC)CC(OC(=O)/C=C/C(=O)NC2=C(O)CCC2=O)C1C (stereo not given) | 5 | 34* | 26 | 32* | 39*
Cc1ccc(NC(=O)c2nnn(-c3ccccc3Br)c2C)cc1C | 5 | 84* | -2 | 8 | 5
Cc1cc(C(=O)Nc2ccc3c(c2)OCCO3)no1 | -4 | 63* | -3 | 0 | 2
Cc1c(C)n(-c2ccccc2)c2ncn(CC(=O)NCc3cccc(F)c3)c(=O)c12 | 2 | -1 | 9 | 2 | 27
Cc1nnc(NCc2cccnc2)c2c1nnn2Cc1ccc(F)cc1 | 0 | 34* | -68 | -6 | -4
Cc1ccc(CCNC(=O)c2nn(C34CC5CC(CC(C5)C3)C4)cc2[N+](=O)[O-])cc1 | 7 | 23 | 14 | 27 | 17
c1ccc2c(Cc3nc(-c4ccncc4)no3)cccc2c1 | 0 | 85* | -4 | -2 | -5
CN1CCN(Cc2cccnc2)C(=O)C12CCN(Cc1ccc[nH]1)CC2 | 0 | 55* | -139 | 6 | -8
